This is an account of results in PubChem BioAssay (NCI).

This is part of a sample that, as a whole, favours compounds with a hit. Of some 83,000 tested, about 20% had one in any assay.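 In brief: 96-well plates, 48 h treatment, single concentration, percent growth endpoint.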 A number with no mark means an inactive call. Activity calls are given as the source filed them. Rule for the calls: active = growth percent below 10; inactive = the rest.

This test has as its system HL-60(TB) leukemia. Briefly: NCI-60 one-dose screen, 48 h (100 = growth as untreated, 0 = no growth, -100 = all killed). The settings on record: 10 µM unless noted.
On to `ClCc1cccc2c(CCl)cccc12`, for which the growth is 48.2%.
With `OC(CBr)CCBr` (stereo not given) the figure was 103%.
`CC(C)(CO)N(CCO)CCO`: the growth is 103%.
For `CCC(C)CC(CC)NCCN1CCN(C(CC)CC(C)CC)C1=S` (stereo not given), the growth is 39.8%.
In the case of `O=C(c1ccccc1)c1c(/C=C/c2ccc(Cl)cc2)nc2ccccc2c1/C=C/c1cccs1`, the growth is 102%.
With `O=[N+]([O-])c1ccc(SSc2ccc([N+](=O)[O-])cc2Cl)c(Cl)c1` the figure was 92.5%; with `CC(C)CSc1nc(N)nc2c1ncn2C1OC(CO)C(O)C1O` (stereo not given), 113%.
With `Fc1ccc2nc(-c3ccc(-c4noc(-c5ccc(Cl)cc5)n4)cc3)[nH]c2c1` the figure was 88.7%; with `COC(=O)c1ccc(C2Nc3ccc(S(=O)(=O)Nc4ccc(C)c(C)c4)cc3C3OCCC23)cc1` (stereo not given), 59.3%; with `CNC(=O)c1ccccc1CC1(O)c2ccccc2Oc2ccccc21`, 17.8%.
With `CC[C@H](Nc1nc(N)nc(N)c1Cl)c1nc2cccc(NCc3ccc(C(=O)NO)cc3)c2c(=O)n1-c1ccccc1` the figure was -34.7% (active).
Turning to `CC(=O)c1cccs1`, the growth was 130%.
With `O=[N+]([O-])c1cc(C(F)(F)F)ccc1Sc1ccc(C(F)(F)F)cc1[N+](=O)[O-]`, the growth was 8.05% (active).
Regarding `CC1CN(Cc2ccccc2)C(=O)NC1=O` (stereo not given), the growth is 88.7%.
On to `COc1cc(C2CC(=O)Nc3c2c(C)nn3-c2nc3ccccc3[nH]2)cc(OC)c1OC` (stereo not given), for which the growth is 108%.
With `CC(=O)O[C@]1(C(C)=O)CCC2C3C[C@H](C)C4=CC(=O)CC[C@]4(C)C3CC[C@@]21C` (stereo not given in full) the figure was 87.4%; with `O=C(CSc1nc(-c2ccc(Cl)cc2)cn1-c1ccc(Cl)cc1)c1ccc(Br)cc1`, 97.1%.
Consider `COc1cc(Nc2ncccc2NC(=O)c2cn(Cc3cccc(Oc4ccccc4)c3)nn2)cc(OC)c1`, for which the growth is 64.6%.
For `CC1COCC(C)N1C1=C(Cl)C(=O)c2ccccc2C1=O` (stereo not given) the value was -19.5% (active); for `Clc1cccc(Cl)c1CSc1nc2ccccc2n2cccc12`, 94.3%; for `O=c1c2sc3ncc(Br)cc3c2ncn1-c1cccc(Cl)c1`, 84.5%.
Regarding `COc1ccc(NC(=O)c2sc3nc(C)c(C(=O)c4ccc(OC)cc4)cc3c2N)cc1`, the growth was 6.31% (active).
For `COc1ccc(/C=C(\C#N)c2cc(OC)c3c(c2)OCO3)cc1` the value was -1.4% (active).
For `O=C(CN1CCN(c2ccccc2)CC1)N1CCN(c2nnc(-c3ccc(Cl)cc3)c(-c3ccc(Cl)cc3)n2)CC1`, the growth is -40.7% (active).
With `Cn1ncc(Cl)c1-c1cc(C(=O)N[C@H](CN)Cc2cccc(F)c2)sc1Cl` the figure was 12.2%; with `Nc1ccc(S(=O)(=O)O)c2cc(S(=O)(=O)O)cc(O)c12`, 99.2%; with `COc1ccc(-c2nc3c(ncc4ccc(=O)[nH]c43)s2)cc1`, 80.1%.
For `COc1ccc(/C=C/c2nc(NCCCN(C)C)c3ccccc3n2)cc1` the value was 88.3%.
With `N#CCCN(CCCN1CCOCC1)CN1C(=O)c2ccccc2C1=O`, the growth was 83.2%.
For the molecule `Cn1cc(-c2nonc2-c2cn(C)c3ccccc23)c2ccccc21`, the growth is -27% (active).
With `COc1cc(C(F)(F)F)ccc1-c1cc(-c2ccc(F)cc2)n[nH]1` the figure was 115%.
With `CNCc1cccc2c1OCCOCCN(C)C(=O)CN(C)S(=O)(=O)c1ccc(cc1)-c1cnc(N)c(n1)C(=O)N2`, the growth is -32.9% (active).
`O=C(NCCNc1cc(-c2cn(-c3ccccc3)nc2-c2cccc(O)c2)ccn1)Nc1ccccc1`: the growth is 29.9%.
With `C=C(C)[C@H]1CC/C(C)=C/CC[C@]2(C)O[C@H]2CC/C(C=O)=C\C1O` (stereo not given in full) the figure was 253%; with `COc1ccc(Sc2[nH]c(C=O)c3ccccc23)cc1`, 14.7%.
With `COc1nc2ccccc2cc1-c1nc2c(cnn2-c2ccc(Br)cc2)c(=O)[nH]1` the figure was 8.57% (active); with `COC(=O)C1=Nc2ccc(F)cc2/C1=C\c1sc(Nc2ccc(O)cc2)nc1O`, 54.8%.
In the case of `CCOC(=O)c1cc2c(n1Cc1cccc(OC)c1)-c1oncc1CCC2`, the growth is 7.26% (active).
For `CCOC(=O)c1c2c(c(C)n1C)-c1nn(Cc3ccc(OC)cc3)cc1CC2` the value was 73.1%; for `C=CCN(CC#N)CC=C`, 106%.
